Shown are actives, neighbours in structure and some others; about 1.5% of the full set was active somewhere.
PolyA inhibitor – blocks polyadenylation in yeast reporter cells; S. cerevisiae SKY197-pL101 polyadenylation reporter, beta-gal luminescence; efflux-impaired pdr1/pdr3 knockout yeast; score 100 = 6 SD above DMSO; activity score, % at 12 µM; 300,000 compounds, 0.02% hits;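 active = lowest replicate activity score at least 50, where 100 means six control SD above control mean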;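 also: yeast exposed to compound for 9 h at 30 °C; higher score means more reporter readthrough which indicates perturbed polyadenylation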
Efflux pump inh – inhibitors of Candida antifungal efflux pumps expressed in yeast | inhibition, % at 10 µM | AID 485275 | S. cerevisiae Candida pump triplex, Nile Red efflux | 330,000 compounds, 0.44% hits;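 active = plate passing quality check with inhibition over a set limit, or well fluorescence over plate mean plus 4 SD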;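 also: Nile Red retained in pooled yeast measured as flow cytometry median fluorescence; 0% = buffer negative control and 100% = Enniatin B positive control; higher means more Nile Red kept so more efflux inhibition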
NLRP3 yeast inh – blocks the NALP3 inflammasome reconstituted in yeast; inhibition, % at 10 µM; Yeast reconstituted NLRP3/ASC/caspase-1, beta-gal luminescence, 24 h; AID 2825; 330,000 compounds, 0.39% hits;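 active = inhibition of 50% or more; inactive = inhibition below 50%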;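 also: plate controls were induced DMSO wells for no effect and uninduced yeast grown without galactose for full effect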
JMJD2C inh – inhibitors of human GASC-1 (JMJD2C) demethylase | GST-JMJD2C(1-420) H3K9me3 demethylation, DELFIA europium | 330,000 compounds, 0.069% hits | AID 2099 | inhibition, % at 2.35 µM;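 active = more than half of a compound's replicate wells show inhibition beyond 50%, single wells judged on their own value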;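 also: signal counts dimethyl H3K9 product captured on neutravidin plate; 0% = median of DMSO wells and 100% = 0.3 times that DMSO median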
Target sequence (Q9H3R0 1-420 limits assumed): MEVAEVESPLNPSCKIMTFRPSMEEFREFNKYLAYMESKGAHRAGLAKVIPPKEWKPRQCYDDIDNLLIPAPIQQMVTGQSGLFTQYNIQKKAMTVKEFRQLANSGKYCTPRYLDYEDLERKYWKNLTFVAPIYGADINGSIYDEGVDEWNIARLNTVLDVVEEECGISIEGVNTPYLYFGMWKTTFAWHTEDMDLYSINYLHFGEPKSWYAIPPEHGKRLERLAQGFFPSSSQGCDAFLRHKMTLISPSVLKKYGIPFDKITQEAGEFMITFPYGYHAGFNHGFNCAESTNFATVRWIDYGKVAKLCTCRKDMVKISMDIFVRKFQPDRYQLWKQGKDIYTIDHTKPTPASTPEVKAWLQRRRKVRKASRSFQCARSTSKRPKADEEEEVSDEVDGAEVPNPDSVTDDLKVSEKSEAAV
NALP1 yeast inh – blocks the NALP1 inflammasome reconstituted in yeast. S. cerevisiae NALP1/ASC/caspase-1 growth, X-gal OD620, 72 h. inhibition, % at 10 µM. 280,000 compounds, 0.61% hits. AID 2071; in the data active = inhibition mostly above about 24%, no sharp cut-off; inactive = mostly below about 32%
HDAC3 inhib – blocks human histone deacetylase 3; O15379; recombinant HDAC3, fluorogenic peptide/trypsin coupled, fluorescence; inhibition, % at 8.3 µM; 320,000 compounds, 0.15% hits; in the data active = inhibition above about 26%, passing the limit was not always enough
Cmpd fluor yeast – flagged as fluorescent in efflux inhibitor counter-screen; 1,700 compounds, 4% hits; shares compounds with Efflux pump inh; S. cerevisiae AD/pABC3, compound fluorescence, flow cytometry; fluorescence ratio to DMSO, % at 10 µM; AID 588517;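 active = fluorescence ratio to DMSO above its plate's cutoff, the plate mean ratio plus 5 SD, cut at about 210% in these data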;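 also: unstained yeast with no Nile Red so the signal is compound autofluorescence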
Mdr1 pump inh – inhibitors of Candida albicans Mdr1 efflux pump | shares compounds with Efflux pump inh | S. cerevisiae AD/CaMDR1, Nile Red efflux, flow cytometry | inhibition, % at 10 µM | 1,700 compounds, 1% hits | AID 588518; in the data active = inhibition above about 26%;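 also: 0% = DMSO vehicle and 100% = reference inhibitor; higher means more Nile Red retained so more efflux inhibition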
CaCdr2 efflux inh – inhibitors of Candida albicans Cdr2 efflux pump. shares compounds with Efflux pump inh. S. cerevisiae AD/CaCDR2, Nile Red retention, flow cytometry. Nile Red retention ratio vs DMSO, % at 10 µM. 1,700 compounds, 4% hits. AID 588520; in the data active = Nile Red retention ratio vs DMSO above about 190%;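 also: higher ratio means more blocking of Cdr2 efflux of the dye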
CaCdr1 efflux inh – inhibitors of Candida albicans Cdr1 efflux pump. shares compounds with Efflux pump inh. S. cerevisiae AD/CaCDR1, Nile Red efflux, flow cytometry. inhibition, % at 10 µM. 1,700 compounds, 1% hits. AID 588522;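 active = inhibition above the screen-wide mean plus twice its standard deviation, cut at about 32% in these data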
The depositor's hits bear a star; / = no result shown; + = active, no number.

SMILES	PolyA inhibitor	Efflux pump inh	NLRP3 yeast inh	JMJD2C inh	NALP1 yeast inh	HDAC3 inhib	Cmpd fluor yeast	Mdr1 pump inh	CaCdr2 efflux inh	CaCdr1 efflux inh
CC1=CC(=O)OC2CC3OC4C[C@@H](C)C5OC6CC7O[C@]8(C)C/C=C\C9OC%10CC%11OC(CC(C)C%12OCCO%12)CC(O)[C@]%11(C)OC%10CC9OC8C[C@]7(C)O[C@]6(C)CCC5OC4C[C@]3(C)OC12 (some centres not stated)	/	2	9	/	/	6	/	/	/	/
O=c1c2ccccc2[se]n1-c1ccccc1	-6	4.0*	-7	-12	15	/	96	1	107	0
Cc1cc(NC(=O)CCl)no1	32	0	1	3	6	-3	/	/	/	/
CCC(C)N1C(=O)/C(=C\c2ccc(N3CCCCCC3)cc2)C(=O)NC1=S (configuration not stated)	2	0	18	-114	-17	2	/	/	/	/
CC(=NCc1cccnc1)c1c(O)n(-c2ccccc2C)c(=O)[nH]c1=O	27	1.8*	12	-31	-1	3	103	0	133	0
CCOC(=O)c1c(-n2c(C)cc(/C=C3\C(=O)NC(=O)N(C)C3=O)c2C)sc2c1CCCC2	-32	0	11	8	3	-2	/	/	/	/
c1ccc2c(c1)Sc1ccccc1N2CC1CN2CCC1CC2 (configuration not stated)	5	0	17	-34	24	2	/	/	/	/
CCOc1ccc(N2C(=O)/C(=C/c3ccc(C)o3)C(=O)NC2=S)cc1	1	0.9*	-4	6	8	-1	100	0	89	0
Cc1ccc2c(c1)C1CN(C)CCC1N2C(=O)c1ccc(Br)o1 (configuration not stated)	-10	0.6*	38	1	23	3	112	1	127	0
CCC(=NCc1cccnc1)c1c(O)n(-c2ccccc2C)c(=O)[nH]c1=O	3	0	16	/	21	-1	/	/	/	/
Clc1ccc(C(c2ccc(Cl)cc2)n2cc[n+](CC(OCc3ccc(Cl)cc3Cl)c3ccc(Cl)cc3Cl)c2)cc1 (configuration not stated)	/	90*	22	/	/	-3	94	0	+	0
CCC(C)N1C(=O)/C(=C\c2cc3c4c(c2)CCCN4CCC3)C(=O)NC1=S (configuration not stated)	-11	0.7*	8	-9	5	1	118	0	114	0
Cc1cc(/C=C2\C(=O)NC(=O)N(c3ccc(Cl)cc3)C2=O)c(C)n1-c1sc2c(c1C#N)CCCC2	1	0.8*	-7	-6	16	-1	108	0	104	0
O=c1c2ccccc2nc(-c2ccccc2)n1-c1ccccc1	4	0	6	7	5	-1	/	/	/	/
O=C(Nc1c(F)cc(F)cc1F)c1cccn(Cc2ccccc2)c1=O	-7	0.8*	19	0	-1	-8	102	0	100	0
COc1ccc(CC(=O)Nc2ccc(C#N)c(Cl)c2)cc1S(=O)(=O)N1CCOCC1	7	0	12	-2	18	-4	/	/	/	/
